Sampled rows, rich in hits. Any-hit rate of the full collection: about 12%.
Cl transport mod = KCC2 cotransporter modulators, thallium flux, primary screen, cell-based, HEK293 KCC2, FluoZin-2 fluorescence, MLSMR; Solute carrier family 12 member 5 (Homo sapiens), Q9H2X9; B-score of Tl+ flux slope (higher = more flux/activation; lower = inhibition) at 10 µM; hit rate 2.2% among 190,000; KCC2 cells, thallium flux FluoZin-2 fluorescence;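 active = thallium flux slope and its plate-corrected score both differing from the plate sample mean at a set confidence after two filtering rounds, in either direction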;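 also: slope of fluorescence scaled to starting intensity during 10 to 20 s after thallium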
Lmaj promast = Leishmania major promastigote growth inhibition, primary screen. Leishmania major promastigotes, resazurin fluorescence viability. inhibition, % at 10 µM. hit rate 9% among 200,000; in the data active = inhibition above about 50%;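 also: promastigotes grown with compound for 44 hours at 28 °C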
m-calpain inh = inhibitors of pig calpain II, primary screen, biochemical, fluorogenic peptide substrate, 1536-well. purified calpain II, 30 min. inhibition, % at 16 µM. hit rate 0.37% among 220,000;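 active = inhibition above about 50%, limit read from the data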
WT yeast gro inh = growth inhibition of WT strain, primary screen, mitochondrial fusion inhibitor project, WT and mutant strains, chemical genetic; mitochondrial fusion phenotypic screen; inhibition, % at 10 µM; hit rate 2.1% among 190,000; in the data active = inhibition above about 58%; tested in S. cerevisiae
ROMK mod = ROMK potassium channel modulators, primary screen, cell-based, thallium flux, MLSMR library. AID 1918, 2009. Tet-inducible ROMK, thallium flux fluorescence; actives lie on both sides. hit rate 2% among 130,000. B-score at 10 µM. ATP-sensitive inward rectifier potassium channel 1 (Homo sapiens), P48048;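 active = signal ratio slope over the read window, or its plate-corrected B-score, at least 3 SD from the plate mean, either direction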;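 also: B-score of the F/F0 ratio slope over 7 to 12 s after thallium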
Large screens that a line does not name were inactive.

Cc1ccc(S(=O)(=O)CCC(=O)NCCN2C(=O)S/C(=C\c3ccccc3)C2=O)cc1	none (no result: ROMK mod)
O=C(O)CCCCCN1C(=O)C(O)=C(C(=O)/C=C/c2ccccc2)C1c1cccc([N+](=O)[O-])c1 (stereo not drawn)	none
Cc1ccc(S(=O)(=O)N2CCOCC2)cc1C(=O)N1c2ccccc2Sc2ccccc21	Lmaj promast 99
Cc1cc(C)c2[nH]c(=O)c(CN(Cc3cccs3)C(=S)NCC3CCCO3)cc2c1 (stereo not drawn)	Lmaj promast 53
O=C(NC(=S)Nc1ccccc1N1CCOCC1)c1cccs1	Cl transport mod 39
Nc1nn(-c2ccccc2)nc1C(=O)OCc1ccccc1F	none (no result: ROMK mod)
O=C(Cn1cnc2c(oc3ccccc32)c1=O)N1CCCc2ccccc21	none
CC(C(=O)Nc1cccnc1)n1cc([N+](=O)[O-])cn1 (stereo not drawn)	none
COc1ccc2[nH]c(=O)c(CN(Cc3ccco3)C(c3nnnn3Cc3ccccc3)C(C)C)cc2c1 (stereo not drawn)	none
Cc1cc(N2CCOCC2)nc2ccc(NC(=S)N3CCCCC3C)cc12 (stereo not drawn)	Lmaj promast 85.5
Cc1cc(C)c(C)c(S(=O)(=O)Nc2ccccc2C(=O)NCCCN2CCOCC2)c1C	Lmaj promast 97
CCCCNC(=S)N(C)/N=C/c1c(C)[nH]c2ccccc12	Lmaj promast 55.8
O=C(NCCCN1CCOCC1)c1ccc(CSc2ccc(Cl)cc2)cc1	Lmaj promast 97
CCOc1ccc(OCc2ccc(C(=O)N3N=C(C(F)F)CC3(O)C(F)F)o2)cc1 (stereo not drawn)	none
O=C(CCCN1C(=O)c2ccccc2C1=O)Nc1cccc(S(=O)(=O)NC2=NCCC2)c1	none
CC1=CC(C)(C)N(C(=O)CCl)c2cc(C)ccc21	none
COCC(=O)N1CCC(Oc2ccc(C(=O)NCCc3ccncc3)cc2)CC1	none
Cc1ccc2[nH]c3c(c2c1)CN(C(=O)CN1CCN(c2cccc(C)c2C)CC1)CC3	Lmaj promast 66 (no result: ROMK mod)
Cc1cccc(C(=O)NC(=S)NNC(=O)c2cccs2)c1	Cl transport mod 34 (no result: ROMK mod)
CC1CCC(N2CCN(S(C)(=O)=O)CC2)CC1 (stereo not drawn)	Lmaj promast 88.9 (no result: Cl transport mod)
CCN(CC)CCNC(=O)Cc1nn(CC)c(=O)c2ccccc12	none (no result: Cl transport mod, ROMK mod)
N#Cc1cn(CC(=O)NCCc2c[nH]c3ccccc23)c2ccccc12	Lmaj promast 88
CCCc1nc2c(C)cc(C)cc2c(N)c1CC	Lmaj promast 98 (no result: Cl transport mod, ROMK mod)
CC(C)CCn1nnnc1C(c1ccc(F)cc1)N1CCN(C(=O)c2ccco2)CC1 (stereo not drawn)	Lmaj promast 55.0 (no result: Cl transport mod)
COc1ccccc1N1CCN(C(=O)/C=C/c2ccc(C)cc2)CC1	Lmaj promast 55
COC(=O)c1c(C)oc2ccc(N(C(=O)c3ccncc3)S(=O)(=O)c3ccc(C)cc3)cc12	none
CCOC(=O)C(NC(=O)c1ccccc1Cl)(Nc1ccc(C)c(C)c1)C(F)(F)F (stereo not drawn)	none
CCC1CCCCN1c1nc2c(C=O)c(C)nn2c2ccccc12 (stereo not drawn)	none
COc1ccc(S(=O)(=O)NC(CC(=O)N2CCc3ccccc32)c2ccco2)cc1 (stereo not drawn)	Lmaj promast 76 (no result: ROMK mod)
CN1CCC(Oc2ccc(Sc3ccccc3)cc2)CC1	Lmaj promast 100 (no result: Cl transport mod)
CC(C)C(C)NC(=O)COc1ccc(S(=O)(=O)N2CCOCC2)cc1Cl (stereo not drawn)	none
CN1CCC(Oc2ccccc2Sc2ccc(C(F)(F)F)cc2)CC1	Lmaj promast 99 (no result: ROMK mod)
COc1ccc(OC)c(NC(=O)c2cc3n(n2)C(C(F)(F)F)CC(c2ccc4c(c2)OCO4)N3)c1 (stereo not drawn)	none (no result: m-calpain inh, WT yeast gro inh, ROMK mod)
O=C(/C=C/c1ccc([N+](=O)[O-])cc1)Nc1ncc([N+](=O)[O-])s1	Lmaj promast 83
CN1CCN(c2ccc([N+](=O)[O-])cc2C(=O)c2ccccc2)CC1	Lmaj promast 56
COc1cccc(-n2nc(-c3ccnn3-c3ccc(F)cc3)c(=O)n(C)c2=O)c1	Lmaj promast 52 (no result: Cl transport mod)
COc1ccc(-n2c(C)c([N+](=O)[O-])c3ccc(O)c(CN4CCCCC4)c32)cc1	none
Cc1ccc(C)n1-c1cccc(S(=O)(=O)N2CCOCC2)c1	none
COc1ccc(/C=N/NC(=O)c2cccc(NC(=O)c3ccccc3)c2)c(C(=O)O)c1OC	none
CN(CC(=O)NC1CCCCCC1)S(=O)(=O)c1ccc2c(c1)n(C)c(=O)c(=O)n2C	none (no result: Cl transport mod, ROMK mod)

Bioassay records as filed in PubChem.
